AHR activator = AHR activators, primary screen, cell-based, luminescence, luciferase reporter, human. Aryl hydrocarbon receptor (Homo sapiens), P35869. activation, % at 5 µM. 320,000 tested, 2.5% active. AHR-responsive luciferase reporter cells. AID 2796, 2010; in the data active means activation above about 47%
ADAM10 inh = human ADAM10 inhibitors, primary screen, biochemical, QFRET, HTS. Disintegrin and metalloproteinase domain-containing protein 10 (Homo sapiens), O14672. recombinant ADAM10, EDANS/DABCYL FRET peptide cleavage, 3 h. inhibition, % at 7 µM. 370,000 tested, 0.62% active;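 active means inhibition above a per-campaign cutoff equal to the mean of compounds falling between control-based bounds plus 3 SD, cut at about 20% in these data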
Target sequence (O14672 214-748 limits assumed): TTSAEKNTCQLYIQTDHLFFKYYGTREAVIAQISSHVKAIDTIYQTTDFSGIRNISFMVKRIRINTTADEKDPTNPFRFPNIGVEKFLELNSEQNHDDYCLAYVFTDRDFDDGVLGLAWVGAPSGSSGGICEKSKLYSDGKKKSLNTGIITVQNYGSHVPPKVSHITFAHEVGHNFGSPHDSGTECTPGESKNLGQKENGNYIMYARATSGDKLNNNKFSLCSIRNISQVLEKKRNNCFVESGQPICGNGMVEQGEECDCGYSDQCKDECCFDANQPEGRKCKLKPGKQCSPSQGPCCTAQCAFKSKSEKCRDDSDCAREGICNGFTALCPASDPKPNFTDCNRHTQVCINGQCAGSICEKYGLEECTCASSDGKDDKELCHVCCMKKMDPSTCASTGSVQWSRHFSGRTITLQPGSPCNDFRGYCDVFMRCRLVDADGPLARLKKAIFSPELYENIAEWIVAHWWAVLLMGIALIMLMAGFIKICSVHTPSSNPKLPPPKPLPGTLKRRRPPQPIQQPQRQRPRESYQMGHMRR
KLK7 zymogen act = proKLK7 zymogen activators, primary screen, biochemical, fluorescence intensity. purified proKLK7, EDANS-DABCYL substrate fluorescence; 100% is mature enzyme control, 0% vehicle. Kallikrein-7 (Homo sapiens), P49862. 370,000 tested, 0.9% active. activation, % at 7 µM;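 active means activation above the mean of all tested compounds plus 3 SD, computed per campaign excluding outliers beyond control limits, cut at about 13% in these data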
ADAM17 inh = ADAM17 inhibitors, primary screen, biochemical, QFRET; 370,000 tested, 0.83% active; Disintegrin and metalloproteinase domain-containing protein 17 (Homo sapiens), P78536; recombinant ADAM17, EDANS/DABCYL FRET peptide cleavage; AID 720648, 2013; inhibition, % at 6.95 µM;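 active means inhibition above the mean of compounds lying between control limits plus 3 SD, set per campaign, cut at about 8.5% in these data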
NR3A LBD binder = binders of NR3A ligand-binding domain, primary screen, biophysical, differential scanning fluorimetry, uHTS; NR3A LBD differential scanning fluorimetry, Tm shift; 0% = protein alone, 100% = glycine-bound protein; AID 1259313, 2017; 340,000 tested, 2.5% active; Tm shift relative to glycine control, % at 25 µM; Glutamate receptor ionotropic, NMDA 3A (GRIN3A) ligand-binding domain;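 active means melting temperature shift of at least 10% of the positive control shift, at one fixed dose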
rCAG RNA binder = binders of r(CAG) RNA repeats, primary screen, biochemical, fluorescence; AID 651821, 2012; 370,000 tested, 1.3% active; r(CAG) RNA repeat, TO-PRO-1 dye displacement fluorescence; inhibition, % at 3 µM;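 active means inhibition above the plate cutoff, the mean of all test compounds on that plate plus 3 SD, cut at about 35% in these data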;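 further: higher means more dye released from RNA so lower well fluorescence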
A number is an active result; . = inactive; / = no result shown. A selection: hits, their analogues and other compounds. The true share with any hit is near 7%.

SMILES	AHR activator	ADAM10 inh	KLK7 zymogen act	ADAM17 inh	NR3A LBD binder	rCAG RNA binder
COc1ccc(Oc2nc(-c3ccncc3)nc3ccccc23)cc1	.	.	.	.	.	.
O=C(N/N=C/c1ccc(-c2ccccc2[N+](=O)[O-])o1)c1cccnc1	55	.	.	.	.	.
COC(=O)Cc1nnn2c1[C@@H](C)[C@@H](c1ccccc1Br)OC[C@H](C)C2	/	.	.	.	/	.
N#C/C(=N\Nc1ccc(Cl)cc1)C(N)=S	59	.	.	.	.	.
COCCN(C(=S)Nc1ccc(Cl)cc1OC)C1CCN(C(C)=O)CC1	.	.	.	.	.	.
CCCC(=O)Nc1ccc(C=C(C(C)=O)C(C)=O)cc1	.	.	.	.	.	.
Nc1ncnc2c(C3OC(CO)C(O)C3O)c[nH]c12 (stereo not drawn)	/	.	.	.	.	.
O=C1[C@H](c2ccccc2)[C@@H](c2ccncc2)N1c1ccncc1	/	.	.	.	/	.
S=C(NCc1ccc(Cl)cc1Cl)NC1CCCCC1	.	.	.	.	32	.
O=C(COC(=O)COc1ccc(Br)cc1)NCc1ccc2c(c1)OCO2	.	.	.	.	.	.
CCOC(=O)Cn1c(-c2cccnc2Cl)nc2cc(Cl)c(Cl)cc21	.	.	.	.	.	.
O=C(O)c1cc(NC(=O)c2ccc(Br)cc2)cc(NC(=O)c2ccc(Br)cc2)c1	.	.	.	.	.	80
CCn1c(SCC(=O)N2CC(C)OC(C)C2)nc2c([nH]c3ccccc32)c1=O (stereo not drawn)	49.9	.	.	.	.	.
Cc1[nH]nc(-c2ccc(OCc3cnn(-c4ccccc4)c3)cc2O)c1Oc1ccccc1F	50	.	.	.	.	.
O=C1C=C(c2cc(C(F)(F)F)cc(C(F)(F)F)c2)C[C@@H](c2ccc(Cl)cc2)C1	.	.	.	.	13	.
Cc1cccc(-c2cc(C(=O)Nc3ccncc3)c3ccccc3n2)c1	/	.	.	.	.	.
Cc1ccc2[nH]c3c(=O)n(N)c(C)nc3c2c1	48	.	.	.	.	.
Cc1ccc(N2CCN(C(=O)C(=O)c3cccc(Br)c3)CC2)cc1	/	.	.	.	/	.
O=C(CSc1nc(-c2ccccc2)nc2ccc(F)cc12)Nc1cccc(C(=O)O)c1	.	.	.	.	12.4	.
COc1ccccc1NC(=O)Nc1nnc(CC(=O)Nc2ccccc2)s1	.	.	.	.	/	.
CC(C)(C)CC(=O)Nc1nnc(C(F)(F)F)s1	.	.	.	.	.	.
Cc1cccc(-c2cccc3nccn23)c1	/	.	.	.	/	.
COC(=O)C1=C(C)N(Cc2cccc(C(F)(F)F)c2)C(=NCC2CC2)NC1c1ccc(F)cc1 (stereo not drawn)	/	.	.	.	/	.
COC(=O)c1oc2ccccc2c1NC(=O)CN1CCCC1	54.0	.	.	.	.	.
O=C(NCCc1ccc(Cl)cc1)Nc1ccc(Cl)cc1	.	.	.	.	20	.
SMILES	AHR activator	ADAM10 inh	KLK7 zymogen act	ADAM17 inh	NR3A LBD binder	rCAG RNA binder
Cc1c(C(=O)N2CCc3ccccc3C2)oc2ccccc12	58.6	.	.	.	.	.
COc1ccc(CN2CCOCC2)cc1	.	.	.	.	.	.
COC(=O)CSc1nnc(-c2ccc(NS(=O)(=O)c3ccc(C)c(C)c3)cc2)o1	/	.	.	.	/	.
N#Cc1c(C(F)(F)F)cc(-c2ccc(Cl)c(Cl)c2)nc1SCCN1CCOCC1	65	/	/	/	.	/
CCN(CC)c1ccc(/C=N/N2C(=O)c3ccccc3C2=O)c(O)c1	.	.	.	.	24	.
O=C(C[C@H]1C[C@H](C(=O)N2CCCCC2)[C@@]2(CCc3ccccc3)c3[nH]c4ccc(Cl)cc4c3CCN2C1=O)NCCN1CCOCC1	/	/	/	/	.	/
Cc1ccc(S(=O)(=O)Nc2ccc3nc(C)oc3c2)cc1	/	.	.	.	11	.
O=C(O)Cn1c(SCCOc2ccccc2)nc2ccccc21	.	.	.	.	.	.
Cc1cc(/C=C(\C#N)C(=O)NCc2ccco2)c(C)n1-c1cccnc1	70	.	.	.	.	.
O=C(OCCOCCN=C1NS(=O)(=O)c2ccccc21)C1CC(=O)N(c2ccccc2)C1 (stereo not drawn)	.	.	.	.	.	.
CC(C)c1c(C(=O)N/N=C/c2ccc(OCc3ccccc3)cc2)nnn1-c1nonc1N	.	.	.	.	32.4	.
O=C(/C=C/c1ccccc1)NC(=S)Nc1ccccc1C(=O)NC1CCCCC1	.	.	.	.	25	.
O=C(Nc1ccccc1)N1CC=C(c2ccc(F)cc2)CC1	.	.	.	.	21	.
N#Cc1ccccc1OCc1cccc(S(=O)(=O)N2CCOCC2)c1	.	.	.	.	.	.
CC(=O)N/N=c1\sc2ccccc2n1C	.	.	.	.	.	.
CCCNc1nc(Nc2ccc(C)cc2)nc(N2CCCC2)n1	50	/	/	/	.	/
C[C@@H]1OC(C2CCCCC2)N(C)[C@H]2C[C@H]3c4cc(N5CCOCC5)ccc4CCN3C[C@@H]12 (stereo partly drawn)	/	.	.	.	/	.
Cc1ccccc1OCc1n[nH]c(=S)n1-c1cccc(Cl)c1	.	.	.	.	.	.
Oc1[nH]c2ccc(Br)cc2c1N=Nc1ccc(F)cc1	62	.	.	.	30	.
O=C(CSc1ncn(-c2ccccc2)n1)Nc1ccc2c(c1)OCO2	.	.	.	.	13	.
CCc1cc2c(Sc3nc4ccccc4s3)ncnc2s1	.	.	.	.	.	.
COc1c(Cl)cc(Cl)cc1/C=N/NC(=O)c1nnn(-c2nonc2N)c1CN1CCC(C)CC1	.	.	.	.	12	.
CCCc1cc(=O)[nH]c(Nc2ccc3c(c2)OCCO3)n1	71	.	.	.	.	.
CC1(C)Cc2c(cnn2-c2cccc(F)c2)C(NC(=O)C2CCOCC2)C1 (stereo not drawn)	.	.	.	.	.	.
O=C(NC(NC(=S)Nc1ccccc1)C(Cl)(Cl)Cl)c1cccc(Cl)c1 (stereo not drawn)	.	.	.	.	24	.
O=C(Nc1ccc(NC(=S)NC(=O)c2ccco2)cc1)c1ccccc1	.	.	.	.	15.1	.
O=C(CSCc1c(F)cccc1Cl)NNC(=S)NC1CCCCC1	.	.	.	.	.	.
CCn1c(C)c(C(C)=O)c(NCc2ccccc2)nc1=S	.	.	.	.	13.7	.
